# Data as given in PubChem BioAssay (NCATS).
# Several values for one entry are separate records, joined by “and”; a condition that tells them apart may be missing. Equal values may be shown once. Inconclusive results are not listed. More than one record can exist for a structure, and the calls need not agree. Activity calls are given as the source filed them. The call rests on the fitted dose curve; in most records, active means well fitted curve in the direction sought with a large enough effect; inconclusive means small, poorly fitted or top-dose-only effect, or another doubt; inactive means no such curve, though single readings can be large; an effect the other way counts as inactive or inconclusive.
# Columns and labels:
# [1] = Viability qHTS for spleen associated tyrosine kinase inhibitor (SYKi) naive MV4-11 cells (AID 1963823); further: nearly all actives have a fitted effect of over 40% in size
# Method in brief: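 Cells: MV4-11, SYK inhibitor naive, 500 per well. Treatment: library compounds, 72 hr, 37 C, 5% CO2. Read-out: CellTiter-Glo luminescence after 10 min RT.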
# [2] = Viability qHTS for spleen associated tyrosine kinase inhibitor (SYKi) drug resistant MV4-11 cells (AID 1963824); further: nearly all actives have a fitted effect of over 35% in size
# Method in brief: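 SYK-inhibitor-resistant MV4-11 AML cells were seeded at 500 per well onto compound and cultured 72 hours (37 °C, 5% CO2). CellTiter-Glo was then added, and after 10 min at room temperature, luminescence gave viability.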
# [3] = Quantitative highthroughput screen to assess conditional lethalithy of NOMO1 cells grown in RPMI1640 with untreated serum (RPMI+s) (AID 1963876); further: nearly all actives have a fitted effect of over 35% in size;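 on Viability: 100% = DMSO wells and 0% = empty wells without cells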
# Method in brief: (§1)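 Each medium arm—HPLM with 10% dialyzed FBS, or RPMI1640 with 5 mM glucose and 10% untreated or dialyzed FBS—was screened against an 11-point, 3-fold compound titration for 48 h at 37 °C, with CellTiter-Glo luminescence as endpoint.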
# [4] = Quantitative highthroughput screen to assess conditional lethalithy of NOMO1 cells grown in RPMI1640 with dialyzed fetal bovine serum (RPMI+ds) (AID 1963877); further: nearly all actives have a fitted effect of over 30% in size;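 on Viability: series mostly up to about 46 µM; 100% = DMSO control wells and 0% = empty wells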
# Method in brief: as §1
# [5] = Quantitative highthroughput screen to assess conditional lethalithy of P12 Ichikawa cells grown in Human Plasma-Like Medium with dialyzed fetal bovine serum (HPLM+ds) (AID 1963879); settings: Potency: viability; further: nearly all actives have a fitted effect of over 35% in size; on Viability: series mostly up to about 46 µM
# Method in brief: as §1
# [6] = Quantitative highthroughput screen to assess conditional lethalithy of P12 Ichikawa cells grown in RPMI1640 with dialyzed fetal bovine serum (RPMI+ds) (AID 1963880); settings: Potency: P12-Ichikawa viability; further: nearly all actives have a fitted effect of over 35% in size;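 on Viability: 100% = DMSO wells and 0% = empty wells on each plate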
# Method in brief: as §1
# [7] = Quantitative highthroughput screen to assess conditional lethalithy of P12 Ichikawa cells grown in RPMI1640 with untreated serum (RPMI+s) (AID 1963881); settings: Potency: viability; further: nearly all actives have a fitted effect of over 35% in size;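 on Viability: series mostly up to about 46 µM; 100% = DMSO wells and 0% = empty wells without cells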
# Method in brief: as §1
# [8] = Quantitative highthroughput screen to assess conditional lethalithy of SEM cells grown in RPMI1640 with dialyzed fetal bovine serum (RPMI+ds) (AID 1963884); further: nearly all actives have a fitted effect of over 35% in size;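 on Viability: series mostly up to about 46 µM; 100% = DMSO control wells and 0% = empty wells without cells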
# Method in brief: as §1
# [9] = Cellular viability qHTS for adrenocortical cancer (ACC) cell line SW-13 (AID 1963989); settings: SW-13 ACC cells viability, CellTiter-Glo, 48 h; activity (max response): stronger effect = lower value; further: nearly all actives have a fitted effect of over 65% in size;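 on activity (max response): cells grown in serum-free medium with ITS supplement; on the % scale 0 is the no-effect control and ±100 the full control effect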
# Method in brief: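 48 h treatment, SW-13 in ITS/DMEM serum-free; doses up to 46 uM; readout CellTiter-Glo luminescence; curve fit four-parameter logistic.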
# [10] = Cellular viability qHTS for adrenocortical cancer (ACC) cell line NCI-H295R (AID 1963990); further: nearly all actives have a fitted effect of over 60% in size
# Method in brief: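 Compound titrations (up to 46 uM final) are applied to NCI-H295R cultures for 48 h at 37C. Viable cell number is estimated by CellTiter-Glo signal, normalised to DMSO and doxorubicin controls.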
# [11] = Quantitative highthroughput screen to assess conditional lethalithy of SEM cells grown in Human Plasma-Like Medium with dialyzed fetal bovine serum (HPLM+ds) (AID 1963882); further: nearly all actives have a fitted effect of over 35% in size; on Viability: series mostly up to about 46 µM
# Method in brief: as §1
# [12] = Quantitative highthroughput screen to assess conditional lethalithy of SEM cells grown in RPMI1640 with unreated serum (RPMI+s) (AID 1963883); further: nearly all actives have a fitted effect of over 35% in size;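 on Viability: 100% = DMSO wells and 0% = empty wells without cells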
# Method in brief: as §1
# [13] = Quantitative highthroughput screen to assess conditional lethalithy of NOMO1 cells grown in Human Plasma-Like Medium with dialyzed fetal bovine serum (HPLM+ds) (AID 1963878); further: nearly all actives have a fitted effect of over 35% in size
# Method in brief: as §1
# Potency means the concentration at half of the fitted maximal effect.
SMILES,Potency [1],Potency [2],Potency [3],Potency [4],Potency [5],Potency [6],Potency [7],Potency [8],activity (max response) [9],Potency [10],Potency [11],Potency [12],Potency [9],Potency [13]
CC(c1cc2ccccc2s1)N(O)C(N)=O (stereo not given),inactive,inactive,inactive,inactive,inactive,inactive,inactive,inactive,-61.3% (inactive),inactive,,,,
COC(=O)Nc1cc(Nc2cc(NC3CC3)c3ncc(C#N)n3n2)c(Cl)c(N2CCN(C)CC2)c1,0.417 µM (active),662 nM (active),9.33 µM (active),7.41 µM (active),20.9 µM (active),11.7 µM (active),14.8 µM (active),2.34 µM (active),,2.24 µM (active),4.17 µM (active),2.63 µM (active),2820 nM (active),
OC(CCN1CCCCC1)(c1ccccc1)C1CC2C=CC1C2 (stereo not given),inactive,inactive and 16.6 µM (active),inactive,inactive,inactive,inactive,inactive,inactive,,inactive,inactive,inactive,,
CC[C@@]1(O)C(=O)OCc2c1cc1n(c2=O)Cc2cc3c(CN(C)C)c(O)ccc3nc2-1,59.6 nM (active) and 58 nM (active),33.2 nM (active),0.526 µM (active),0.526 µM (active),,0.0743 µM (active),0.0743 µM (active),0.105 µM (active),,,0.166 µM (active),0.0935 µM (active),562 nM (active),
CN(C)c1ccc(C(=C2C=CC(=[N+](C)C)C=C2)c2ccc(N(C)C)cc2)cc1,0.332 µM (active),372 nM (active),0.148 µM (active),0.132 µM (active),0.264 µM (active),0.132 µM (active),0.118 µM (active),,,920 nM (active) and 2.82 µM (active),0.118 µM (active),0.105 µM (active),651 nM (active) and 1.58 µM (active),
CCc1ccc(OCc2ccccc2C(=O)Nc2ccc3nc(C)cc(N)c3c2)cc1,1.66 µM (active),2090 nM (active),9.35 µM (active),8.33 µM (active),9.35 µM (active),14.8 µM (active),13.2 µM (active),10.5 µM (active),,5.62 µM (active),3.72 µM (active),10.5 µM (active),,
COc1ccc2cc([C@H](C)C(=O)O)ccc2c1,inactive,inactive,inactive,inactive,inactive,,inactive,10.5 µM (active),13.9% (inactive) and -10.9% (inactive),,,9.35 µM (active),,
CCCCc1oc2ccc(NS(C)(=O)=O)cc2c1C(=O)c1ccc(OCCCN(CCCC)CCCC)cc1,6.68 µM (active) and 2.59 µM (active) and 6.61 µM (active),2.99 µM (active) and 2.91 µM (active) and 6.61 µM (active),1.18 µM (active),2.09 µM (active),8.33 µM (active),9.35 µM (active),8.33 µM (active),,,4.11 µM (active) and 4.47 µM (active),,,11.6 µM (active) and 3.98 µM (active),
Oc1ccc(OCc2ccccc2)cc1,5.9 µM (active),inactive and 8.33 µM (active),inactive,18.7 µM (active),7.43 µM (active),,3.72 µM (active),,12.2% (inactive),inactive,,,,
COc1cc(C)c(Sc2cnc(NC(=O)c3ccc(CNC(C)C(C)C)cc3)s2)cc1C(=O)N1CCN(C(C)=O)CC1 (stereo not given),5.25 µM (active) and 5.17 µM (active),7.42 µM (active) and 8.2 µM (active),inactive,inactive,inactive,,inactive,5.26 µM (active),,7.94 µM (active),7.43 µM (active),,17800 nM (active),
CC(O)(C#Cc1ccc2c(c1)N(c1nc(N)ncc1Cl)CC2)c1nccs1 (stereo not given),13 µM (active),10300 nM (active),inactive,inactive,inactive,,,inactive,,,,,,
CC(C)[C@H](N)C(=O)OCCOCn1cnc2c(=O)[nH]c(N)nc21,5.9 µM (active),inactive,inactive,inactive,inactive,inactive,,inactive,-3.62% (inactive) and -11.6% (inactive),inactive,inactive,inactive,,
CCCc1cc(C(N)=S)ccn1,inactive,inactive,inactive,inactive,inactive,inactive,inactive,inactive,7.42% (inactive) and -7.33% (inactive),,inactive,,,
CC[C@@H]1C(=O)N(C)c2cnc(Nc3ccc(C(=O)NC4CCC(N5CCN(CC6CC6)CC5)CC4)cc3OC)nc2N1C(C)C (stereo not given in full),0.0206 µM (active),23.1 nM (active) and 9.2 nM (active) and 16.6 nM (active),0.0935 µM (active),0.0743 µM (active),0.0332 µM (active),,0.0743 µM (active),0.059 µM (active),,1.41 µM (active),0.0296 µM (active),0.0833 µM (active),50.1 nM (active),
C=CC(=O)Nc1ccc2ncnc(Nc3ccc(OCc4cccc(F)c4)c(Cl)c3)c2c1,5.8 µM (active) and 5.9 µM (active),2.31 µM (active) and 4.68 µM (active),2.64 µM (active),,,7.43 µM (active),7.43 µM (active),8.33 µM (active),,6.31 µM (active),7.43 µM (active),7.43 µM (active),631 nM (active),2.35 µM (active)
